Drawing on PubChem BioAssay (NCI), this text covers growth for eight compounds.

Some test systems named below: NCI-H226 lung; NCI-H322M lung; HOP-62 NSCLC; NCI-H460 lung; HOP-92 NSCLC; NCI-H522 lung; A549/ATCC NSCLC; 786-0 renal; COLO 205 colon; DU-145 prostate; K-562 leukemia; MALME-3M melanoma; MDA-MB-231 breast; RXF 393 renal; SF-268 CNS; SF-295 CNS; SF-539 CNS; UACC-257 melanoma; M14 melanoma; HCT-15 colon.
What all share (assay): NCI-60 one-dose screen, 48 h (100 = growth as untreated, 0 = no growth, -100 = all killed)
What all share (settings): 10 µM unless noted

The structures appear in SMILES notation. About 83,000 compounds went through this panel and 20% of them were active in at least one assay; those are over-represented in the sample as a whole.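 Single-concentration screen, 48 h exposure, 96-well plates. Endpoint: percent growth. Below 10 = active.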 Unmarked numbers belong to inactive results. The source made the active and inactive calls.

On to `COc1cc(OC)c(C2C(Cl)C(=O)N2Nc2ncnc3ccccc23)cc1OC` (configuration not stated), for which the growth is 90.3% in the assay with NCI-H226 lung; 92.3% in the assay on NCI-H322M lung; 100% with HOP-62 NSCLC; 107% in the assay on NCI-H460 lung; 102% in the assay with HOP-92 NSCLC; 94.2% in the assay with NCI-H522 lung. Moreover, the growth was 105% with A549/ATCC NSCLC; 98.6% with 786-0 renal; 125% in the assay with COLO 205 colon; 109% in the assay with DU-145 prostate; 100% in the assay on K-562 leukemia; 93.2% in the assay on MALME-3M melanoma. Moreover, the growth is 87.3% in the assay with MDA-MB-231 breast; 112% in the assay on RXF 393 renal; 99.2% in the assay on SF-268 CNS; 102% in the assay with SF-295 CNS; 104% in the assay with SF-539 CNS; 111% in the assay with UACC-257 melanoma. Moreover, the figures for the growth in the assay on M14 melanoma and with HCT-15 colon were 88.6% and 101%, respectively.

For `O=C(N/N=C/c1ccc(Br)s1)c1[nH]c2ccc(Br)cc2c1-c1ccccc1`, the growth in the assay with NCI-H226 lung is 52.6%; in the assay on NCI-H322M lung it was 48.2%; with HOP-62 NSCLC, 46.5%; in the assay with NCI-H460 lung, 3.52% (active); in the assay on HOP-92 NSCLC it was 46.6%; with NCI-H522 lung, -38.5% (active). Also, the growth in the assay on A549/ATCC NSCLC was 28.8%; in the assay on 786-0 renal it was 11.5%; in the assay with COLO 205 colon it was -44.3% (active); in the assay on DU-145 prostate it was 18.6%; with K-562 leukemia, 7.72% (active); in the assay with MALME-3M melanoma it was 55.1%. The growth in the assay with MDA-MB-231 breast is 4.67% (active); in the assay on RXF 393 renal, 60%; in the assay with SF-268 CNS it was 37.2%; in the assay with SF-295 CNS it was 14.8%; in the assay on SF-539 CNS, 0.701% (active); with UACC-257 melanoma, 57.2%. Moreover, the growth in the assay on M14 melanoma was 2.05% (active); in the assay with HCT-15 colon it was 12.4%.

Turning to `Cn1cc(-c2cc(N)n3nc(-c4cn(C)c5ccc(Cl)cc45)cc3n2)c2cc(Cl)ccc21`, the growth is 111% with NCI-H226 lung; 85.7% with NCI-H322M lung; 102% in the assay on HOP-62 NSCLC; 71.4% in the assay on NCI-H460 lung; 95.3% in the assay with HOP-92 NSCLC; 100% in the assay on NCI-H522 lung. The growth in the assay on A549/ATCC NSCLC was 87.9%; in the assay on 786-0 renal it was 99.4%; with DU-145 prostate, 71.4%; in the assay on K-562 leukemia, 26.5%; in the assay with MALME-3M melanoma, 100%; in the assay with MDA-MB-231 breast it was 71.1%. Also, the growth is 121% with RXF 393 renal; 78.8% in the assay on SF-268 CNS; 95.4% in the assay on SF-295 CNS; 94.2% in the assay with SF-539 CNS; 108% with UACC-257 melanoma; 53.4% in the assay with M14 melanoma. The growth in the assay on HCT-15 colon was 32.8%.

As to `Nc1cc(-c2c[nH]c3ccccc23)nc2cc(-c3c[nH]c4ccccc34)nn12`, the growth with NCI-H226 lung was 67.3%; in the assay on NCI-H322M lung it was 80.8%; in the assay on HOP-62 NSCLC, 95.3%; with NCI-H460 lung, 4.94% (active); in the assay with HOP-92 NSCLC, 72.5%; with NCI-H522 lung, 43%. Besides, the growth in the assay with A549/ATCC NSCLC was 58.3%; with 786-0 renal, 46.8%; with COLO 205 colon it was 49.4%; with DU-145 prostate, 40.2%; with K-562 leukemia, 4.17% (active); with MALME-3M melanoma, 64.5%. Besides, the growth in the assay with MDA-MB-231 breast was 48.2%; with RXF 393 renal it was 38.2%; with SF-268 CNS, 75.2%; in the assay on SF-295 CNS it was 34.8%; in the assay with SF-539 CNS, 32.4%; in the assay with UACC-257 melanoma it was 70.2%. Also, the growth with M14 melanoma was 29.3%; in the assay with HCT-15 colon it was 6.35% (active).

As for `Nc1nc(N)c2c(n1)NC(c1ccc(C(F)(F)F)cc1)CC(c1ccc(Nc3nc(NCCO)nc(Nc4ccc(Cl)cc4)n3)cc1)=N2` (configuration not stated), the growth with NCI-H226 lung was -40.7% (active); in the assay with NCI-H322M lung it was -61% (active); with HOP-62 NSCLC, 71.7%; with NCI-H460 lung, -69% (active); in the assay on HOP-92 NSCLC it was -65.6% (active); with NCI-H522 lung, -80.1% (active). For the same compound, the growth was -66.2% (active) in the assay on A549/ATCC NSCLC; -90.2% (active) with 786-0 renal; -93.1% (active) in the assay with DU-145 prostate; 1.08% (active) in the assay on K-562 leukemia; -79% (active) in the assay with MALME-3M melanoma; -59.4% (active) with MDA-MB-231 breast. Besides, the growth in the assay on RXF 393 renal was -78.8% (active); in the assay with SF-268 CNS it was -29.4% (active); in the assay with SF-295 CNS, -79.5% (active); in the assay with SF-539 CNS, -86.2% (active); in the assay with UACC-257 melanoma, 74.1%; with M14 melanoma, -86.9% (active). In addition, the growth in the assay on HCT-15 colon is -54.4% (active).

`COc1cccc(COc2ccc(/C=C3/C(=O)Nc4cc(Cl)ccc43)cc2)c1`: the growth in the assay on NCI-H226 lung was 84.9%; in the assay with NCI-H322M lung, 83.9%; with HOP-62 NSCLC it was 85.4%; in the assay on NCI-H460 lung it was 103%; with HOP-92 NSCLC, 79.8%; in the assay on NCI-H522 lung, 84%. The growth is 92.4% in the assay on A549/ATCC NSCLC; 102% in the assay with 786-0 renal; 102% with COLO 205 colon; 98.5% with DU-145 prostate; 96.7% with MALME-3M melanoma; 78.2% in the assay with MDA-MB-231 breast. Besides, the growth in the assay with RXF 393 renal is 88.7%; in the assay with SF-268 CNS, 99.5%; in the assay on SF-295 CNS, 103%; in the assay with SF-539 CNS it was 93%; with UACC-257 melanoma, 104%; in the assay with M14 melanoma, 104%. Further, the growth with HCT-15 colon is 99.6%.

Turning to `COc1cc(-c2ccc3ncnc(NC(C)c4ccccc4)c3c2)cnc1OC` (configuration not stated), the growth is 52.8% in the assay with NCI-H226 lung; 15.4% in the assay with NCI-H322M lung; 44.4% in the assay with HOP-62 NSCLC; 64.5% in the assay with NCI-H460 lung; 20.1% with HOP-92 NSCLC; 40.9% with NCI-H522 lung. Further, the growth was 41.9% in the assay on A549/ATCC NSCLC; 44.2% in the assay on 786-0 renal; 72.9% in the assay on COLO 205 colon; 37.2% with DU-145 prostate; 76.3% with K-562 leukemia; 56.3% in the assay with MALME-3M melanoma. The growth in the assay with MDA-MB-231 breast is 36.1%; in the assay on RXF 393 renal, 26%; in the assay with SF-268 CNS, 44.9%; in the assay with SF-295 CNS, 37.1%; in the assay with SF-539 CNS, 47.2%; in the assay on UACC-257 melanoma, 78.8%. Moreover, the growth with M14 melanoma is 68%; in the assay on HCT-15 colon, 52.9%.

With `c1ccc2c(NCCCN3CCOCC3)c3oc4ccccc4c3nc2c1`, the growth with NCI-H226 lung was -11.3% (active); in the assay on NCI-H322M lung, -17.5% (active); in the assay with HOP-62 NSCLC, -13.4% (active); with NCI-H460 lung it was 0.606% (active); in the assay with HOP-92 NSCLC, -22.9% (active); in the assay with NCI-H522 lung, -52.8% (active). The growth with A549/ATCC NSCLC was -62.1% (active); in the assay on 786-0 renal, 6.38% (active); in the assay on COLO 205 colon, -67.8% (active); in the assay with DU-145 prostate, 2.98% (active); in the assay on K-562 leukemia, 2.74% (active); in the assay with MALME-3M melanoma, -25.9% (active). In addition, the growth was -27.9% (active) with MDA-MB-231 breast; -76.2% (active) with RXF 393 renal; -3.87% (active) with SF-268 CNS; -17.6% (active) in the assay with SF-295 CNS; -29.5% (active) in the assay with SF-539 CNS; -7.26% (active) in the assay on UACC-257 melanoma. Also, the values for the growth in the assay with M14 melanoma and in the assay on HCT-15 colon were -32% (active) and 0.78% (active), respectively.
